Results on 1 molecule are retold here after ChEMBL document CHEMBL1961873, “Compounds: GSK PKIS; Assays: Nanosyn kinase panel” (2012).

Assay [1] concerns the target Protein kinase C gamma type (Homo sapiens) (UniProt P05129). As to conditions: at 1 µM.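 Further: each value is an averaged percent inhibition of the enzyme.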
The target of assay [2] is T1, Protein kinase C iota type (Homo sapiens) (UniProt P41743).
T1 sequence (whole entry): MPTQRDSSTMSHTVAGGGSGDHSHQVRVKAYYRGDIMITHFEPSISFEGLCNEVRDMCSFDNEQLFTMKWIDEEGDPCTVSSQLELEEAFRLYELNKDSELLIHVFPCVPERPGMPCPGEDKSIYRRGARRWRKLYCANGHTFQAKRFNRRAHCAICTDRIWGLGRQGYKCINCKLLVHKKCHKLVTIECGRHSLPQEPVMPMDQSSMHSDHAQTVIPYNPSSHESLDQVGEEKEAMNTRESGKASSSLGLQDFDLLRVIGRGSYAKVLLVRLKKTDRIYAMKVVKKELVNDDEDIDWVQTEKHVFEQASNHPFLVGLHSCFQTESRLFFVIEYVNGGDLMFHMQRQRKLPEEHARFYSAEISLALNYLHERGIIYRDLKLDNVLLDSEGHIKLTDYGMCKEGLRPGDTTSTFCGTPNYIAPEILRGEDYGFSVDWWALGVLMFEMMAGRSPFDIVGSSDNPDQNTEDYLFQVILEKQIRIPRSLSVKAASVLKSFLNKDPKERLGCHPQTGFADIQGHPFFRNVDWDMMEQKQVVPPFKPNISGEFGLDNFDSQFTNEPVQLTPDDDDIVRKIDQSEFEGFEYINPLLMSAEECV
As to conditions: at 0.1 µM.

Assay [3] concerns the target T1, Protein kinase C iota type (Homo sapiens). Conditions: at 1 µM.
Assay [4] deals with Protein kinase C theta type (Homo sapiens) (UniProt Q04759). Conditions: at 0.1 µM.
Protein kinase C theta type (Homo sapiens), sequence (Q04759 whole entry, looked up): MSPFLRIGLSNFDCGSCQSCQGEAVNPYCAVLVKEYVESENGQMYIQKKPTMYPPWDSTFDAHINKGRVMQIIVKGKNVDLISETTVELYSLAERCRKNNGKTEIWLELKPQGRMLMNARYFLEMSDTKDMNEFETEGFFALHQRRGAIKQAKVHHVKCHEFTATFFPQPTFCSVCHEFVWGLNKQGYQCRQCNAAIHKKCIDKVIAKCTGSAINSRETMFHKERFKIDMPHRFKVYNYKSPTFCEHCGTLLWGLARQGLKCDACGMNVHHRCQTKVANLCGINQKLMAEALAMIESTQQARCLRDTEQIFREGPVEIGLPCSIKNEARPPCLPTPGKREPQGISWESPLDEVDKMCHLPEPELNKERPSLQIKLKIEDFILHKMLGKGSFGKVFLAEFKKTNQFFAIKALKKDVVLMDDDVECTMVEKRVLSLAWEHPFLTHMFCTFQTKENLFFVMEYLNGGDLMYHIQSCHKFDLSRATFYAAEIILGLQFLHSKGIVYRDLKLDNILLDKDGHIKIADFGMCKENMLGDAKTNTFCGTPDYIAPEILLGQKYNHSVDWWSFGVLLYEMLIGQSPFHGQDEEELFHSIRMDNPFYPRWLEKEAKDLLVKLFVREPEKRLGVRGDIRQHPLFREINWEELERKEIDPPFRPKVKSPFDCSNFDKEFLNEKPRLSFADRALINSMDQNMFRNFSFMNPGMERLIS
Assay [5] has the same target. Conditions: at 1 µM.
Assay [6] addresses Protein kinase C beta type (Homo sapiens) (UniProt P05771). Conditions: at 0.1 µM.
For assay [7] the target is unchanged. As to conditions: at 1 µM.
Assay [8] deals with T2, Serine/threonine-protein kinase D1 (Homo sapiens) (UniProt Q15139).
T2 sequence (whole entry): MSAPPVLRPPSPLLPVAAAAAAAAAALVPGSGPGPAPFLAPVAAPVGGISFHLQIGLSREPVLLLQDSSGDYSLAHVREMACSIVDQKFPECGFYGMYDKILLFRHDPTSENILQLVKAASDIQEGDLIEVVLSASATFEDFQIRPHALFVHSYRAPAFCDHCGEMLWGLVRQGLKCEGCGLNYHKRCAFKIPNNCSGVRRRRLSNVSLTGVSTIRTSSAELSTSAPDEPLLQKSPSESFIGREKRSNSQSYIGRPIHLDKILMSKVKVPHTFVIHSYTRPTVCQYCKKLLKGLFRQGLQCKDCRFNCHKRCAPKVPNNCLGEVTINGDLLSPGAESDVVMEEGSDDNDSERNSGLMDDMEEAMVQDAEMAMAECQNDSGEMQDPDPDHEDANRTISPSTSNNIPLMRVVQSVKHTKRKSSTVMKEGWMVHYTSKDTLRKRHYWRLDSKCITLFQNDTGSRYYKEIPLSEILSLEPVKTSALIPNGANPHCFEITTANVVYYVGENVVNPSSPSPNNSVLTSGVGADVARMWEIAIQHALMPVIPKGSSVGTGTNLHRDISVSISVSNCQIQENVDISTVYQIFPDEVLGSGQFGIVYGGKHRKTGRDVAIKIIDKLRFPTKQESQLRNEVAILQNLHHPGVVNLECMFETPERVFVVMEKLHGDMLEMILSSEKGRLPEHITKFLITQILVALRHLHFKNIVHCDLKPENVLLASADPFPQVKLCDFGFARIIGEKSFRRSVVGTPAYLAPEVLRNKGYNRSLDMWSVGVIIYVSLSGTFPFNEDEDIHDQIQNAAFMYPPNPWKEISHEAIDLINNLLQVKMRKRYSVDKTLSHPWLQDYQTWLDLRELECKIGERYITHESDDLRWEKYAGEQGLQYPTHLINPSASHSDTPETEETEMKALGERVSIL
As to conditions: at 0.1 µM.

In assay [9] the target is T2, Serine/threonine-protein kinase D1 (Homo sapiens). As to conditions: at 1 µM.
For assay [10], the target named is T3, Serine/threonine-protein kinase D2 (Homo sapiens) (UniProt Q9BZL6).
T3 sequence (whole entry): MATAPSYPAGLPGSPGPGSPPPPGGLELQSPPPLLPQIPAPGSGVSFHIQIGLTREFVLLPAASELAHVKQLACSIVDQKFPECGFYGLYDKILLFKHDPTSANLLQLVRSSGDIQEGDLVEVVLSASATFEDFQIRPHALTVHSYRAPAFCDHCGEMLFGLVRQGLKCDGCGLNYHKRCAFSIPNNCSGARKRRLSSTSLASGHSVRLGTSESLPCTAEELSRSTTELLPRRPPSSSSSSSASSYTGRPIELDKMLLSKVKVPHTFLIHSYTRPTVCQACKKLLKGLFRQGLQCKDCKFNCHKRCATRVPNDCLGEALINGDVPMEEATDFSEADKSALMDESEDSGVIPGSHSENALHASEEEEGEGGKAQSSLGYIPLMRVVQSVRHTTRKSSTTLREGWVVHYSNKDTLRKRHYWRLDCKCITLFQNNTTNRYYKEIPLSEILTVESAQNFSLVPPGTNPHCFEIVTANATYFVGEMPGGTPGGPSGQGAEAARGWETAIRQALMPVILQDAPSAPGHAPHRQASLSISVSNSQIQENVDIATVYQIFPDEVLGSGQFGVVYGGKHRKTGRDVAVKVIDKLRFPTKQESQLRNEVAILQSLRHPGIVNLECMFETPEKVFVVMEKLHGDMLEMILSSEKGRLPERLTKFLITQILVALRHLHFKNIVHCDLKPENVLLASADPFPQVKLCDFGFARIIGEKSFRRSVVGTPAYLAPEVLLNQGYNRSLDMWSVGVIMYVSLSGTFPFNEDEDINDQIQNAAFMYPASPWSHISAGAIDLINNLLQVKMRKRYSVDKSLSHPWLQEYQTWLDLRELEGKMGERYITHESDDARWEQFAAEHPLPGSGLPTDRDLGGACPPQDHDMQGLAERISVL
As to conditions: at 0.1 µM.

For assay [11], the target named is T3, Serine/threonine-protein kinase D2 (Homo sapiens). Conditions: at 1 µM.
Assay [12] concerns the target T4, Serine/threonine-protein kinase D3 (Homo sapiens) (UniProt O94806).
T4 sequence (whole entry): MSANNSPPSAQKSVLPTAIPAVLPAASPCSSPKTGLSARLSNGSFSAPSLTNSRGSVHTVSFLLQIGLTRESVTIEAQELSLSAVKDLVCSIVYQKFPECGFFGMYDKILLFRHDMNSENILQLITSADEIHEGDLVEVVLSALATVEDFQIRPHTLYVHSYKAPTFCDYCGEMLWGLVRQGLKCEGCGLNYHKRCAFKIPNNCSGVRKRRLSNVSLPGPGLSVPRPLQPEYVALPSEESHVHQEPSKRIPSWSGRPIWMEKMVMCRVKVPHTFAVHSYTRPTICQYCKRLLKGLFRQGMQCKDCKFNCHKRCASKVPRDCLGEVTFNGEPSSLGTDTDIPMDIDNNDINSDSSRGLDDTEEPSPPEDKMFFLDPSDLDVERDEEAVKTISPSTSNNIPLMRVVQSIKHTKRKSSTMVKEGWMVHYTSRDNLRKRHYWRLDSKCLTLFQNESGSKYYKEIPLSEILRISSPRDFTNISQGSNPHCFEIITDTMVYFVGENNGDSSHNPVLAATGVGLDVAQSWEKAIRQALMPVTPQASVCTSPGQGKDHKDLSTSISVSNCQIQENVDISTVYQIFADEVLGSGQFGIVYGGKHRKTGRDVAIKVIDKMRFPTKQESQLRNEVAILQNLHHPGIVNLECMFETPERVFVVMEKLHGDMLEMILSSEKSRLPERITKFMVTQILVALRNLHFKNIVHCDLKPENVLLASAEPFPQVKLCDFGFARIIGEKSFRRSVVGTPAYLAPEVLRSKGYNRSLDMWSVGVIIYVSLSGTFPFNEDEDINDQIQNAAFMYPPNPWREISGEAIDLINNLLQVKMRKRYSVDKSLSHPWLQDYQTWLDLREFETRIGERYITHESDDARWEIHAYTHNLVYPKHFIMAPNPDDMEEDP
Conditions: at 0.1 µM.

In assay [13] the target is T4, Serine/threonine-protein kinase D3 (Homo sapiens). As to conditions: at 1 µM.
The target of assay [14] is T5, cGMP-dependent protein kinase 1 (Homo sapiens) (UniProt Q13976).
T5 sequence (whole entry): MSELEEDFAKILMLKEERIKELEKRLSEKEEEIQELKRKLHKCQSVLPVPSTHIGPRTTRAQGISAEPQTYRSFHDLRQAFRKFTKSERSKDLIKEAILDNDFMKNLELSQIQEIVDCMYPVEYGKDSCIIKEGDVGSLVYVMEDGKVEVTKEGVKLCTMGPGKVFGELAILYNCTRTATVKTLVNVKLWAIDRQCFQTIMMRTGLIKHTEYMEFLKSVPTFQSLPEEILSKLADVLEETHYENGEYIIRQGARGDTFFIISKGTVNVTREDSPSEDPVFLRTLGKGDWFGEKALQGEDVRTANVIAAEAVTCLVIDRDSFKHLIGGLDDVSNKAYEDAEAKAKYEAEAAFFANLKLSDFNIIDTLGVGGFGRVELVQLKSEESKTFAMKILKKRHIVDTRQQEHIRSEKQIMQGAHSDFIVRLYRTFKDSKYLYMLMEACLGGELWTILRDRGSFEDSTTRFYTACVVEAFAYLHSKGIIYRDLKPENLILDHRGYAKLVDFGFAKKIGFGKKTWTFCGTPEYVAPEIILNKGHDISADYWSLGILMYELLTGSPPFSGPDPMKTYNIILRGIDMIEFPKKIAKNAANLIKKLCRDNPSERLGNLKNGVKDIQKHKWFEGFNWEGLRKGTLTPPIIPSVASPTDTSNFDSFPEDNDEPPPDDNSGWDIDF
As to conditions: at 0.1 µM.

The target in assay [15] is T5, cGMP-dependent protein kinase 1 (Homo sapiens). As to conditions: at 1 µM.
The target of assay [16] is T6, cGMP-dependent protein kinase 2 (Homo sapiens) (UniProt Q13237).
T6 sequence (whole entry): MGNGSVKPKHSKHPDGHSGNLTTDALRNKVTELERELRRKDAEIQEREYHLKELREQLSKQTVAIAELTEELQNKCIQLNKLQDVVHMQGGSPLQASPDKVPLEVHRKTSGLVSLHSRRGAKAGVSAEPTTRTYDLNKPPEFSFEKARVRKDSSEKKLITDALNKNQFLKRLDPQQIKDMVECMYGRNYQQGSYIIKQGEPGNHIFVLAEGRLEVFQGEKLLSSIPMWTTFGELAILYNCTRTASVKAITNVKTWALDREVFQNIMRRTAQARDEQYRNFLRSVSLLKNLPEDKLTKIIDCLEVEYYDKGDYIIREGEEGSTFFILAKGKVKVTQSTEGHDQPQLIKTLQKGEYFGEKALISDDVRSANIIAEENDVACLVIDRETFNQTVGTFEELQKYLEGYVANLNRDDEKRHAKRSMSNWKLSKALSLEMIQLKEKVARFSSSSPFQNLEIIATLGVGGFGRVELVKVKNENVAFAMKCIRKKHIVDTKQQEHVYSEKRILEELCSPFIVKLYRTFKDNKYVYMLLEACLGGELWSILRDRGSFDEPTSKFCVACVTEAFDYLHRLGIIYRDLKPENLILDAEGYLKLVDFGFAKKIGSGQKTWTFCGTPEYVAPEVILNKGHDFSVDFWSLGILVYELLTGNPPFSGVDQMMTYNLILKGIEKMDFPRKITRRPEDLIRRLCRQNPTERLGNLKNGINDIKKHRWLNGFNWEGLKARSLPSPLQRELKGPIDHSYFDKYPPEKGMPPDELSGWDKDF
As to conditions: at 0.1 µM.

Assay [17] addresses T6, cGMP-dependent protein kinase 2 (Homo sapiens). As to conditions: at 1 µM.
For assay [18], the target named is T7, cAMP-dependent protein kinase catalytic subunit PRKX (Homo sapiens) (UniProt P51817).
T7 sequence (whole entry): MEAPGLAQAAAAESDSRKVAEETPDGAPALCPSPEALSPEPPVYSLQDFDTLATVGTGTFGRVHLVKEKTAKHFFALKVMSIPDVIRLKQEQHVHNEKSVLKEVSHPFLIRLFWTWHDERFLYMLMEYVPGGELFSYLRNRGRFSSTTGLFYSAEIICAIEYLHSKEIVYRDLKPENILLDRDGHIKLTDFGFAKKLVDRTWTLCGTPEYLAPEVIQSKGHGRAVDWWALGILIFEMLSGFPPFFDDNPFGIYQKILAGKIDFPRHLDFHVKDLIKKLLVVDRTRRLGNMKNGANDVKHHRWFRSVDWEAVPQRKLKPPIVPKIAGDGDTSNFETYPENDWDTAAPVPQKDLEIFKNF
As to conditions: at 0.1 µM.

Assay [19] has as its target T7, cAMP-dependent protein kinase catalytic subunit PRKX (Homo sapiens). Conditions: at 1 µM.
Assay [20] has as its target Rho-associated protein kinase 1 (Homo sapiens) (UniProt Q13464). As to conditions: at 0.1 µM.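 Further: values are mean percent inhibition of ROCK1.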

Each structure is given as a SMILES string.

Protein kinase C beta type (Homo sapiens), sequence (P05771 2-671 limits assumed): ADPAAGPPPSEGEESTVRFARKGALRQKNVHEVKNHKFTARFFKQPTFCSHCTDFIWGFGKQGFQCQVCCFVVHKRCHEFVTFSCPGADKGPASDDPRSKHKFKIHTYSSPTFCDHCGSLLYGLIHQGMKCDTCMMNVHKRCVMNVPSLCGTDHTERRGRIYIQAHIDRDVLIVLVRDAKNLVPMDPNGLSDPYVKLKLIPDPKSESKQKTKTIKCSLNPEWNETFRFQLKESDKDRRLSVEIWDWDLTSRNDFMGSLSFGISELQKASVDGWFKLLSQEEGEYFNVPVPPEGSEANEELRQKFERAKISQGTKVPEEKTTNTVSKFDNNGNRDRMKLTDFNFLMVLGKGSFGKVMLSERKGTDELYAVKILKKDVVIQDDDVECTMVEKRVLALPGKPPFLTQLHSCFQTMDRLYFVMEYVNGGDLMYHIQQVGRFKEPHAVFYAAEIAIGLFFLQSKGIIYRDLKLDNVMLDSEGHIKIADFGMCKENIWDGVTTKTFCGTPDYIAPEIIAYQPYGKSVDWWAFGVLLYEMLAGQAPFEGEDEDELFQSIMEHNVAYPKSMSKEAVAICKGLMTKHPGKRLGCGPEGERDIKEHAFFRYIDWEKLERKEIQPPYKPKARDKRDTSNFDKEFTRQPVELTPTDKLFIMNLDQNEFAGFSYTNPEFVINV
Rho-associated protein kinase 1 (Homo sapiens), sequence (Q13464 2-1354 limits assumed): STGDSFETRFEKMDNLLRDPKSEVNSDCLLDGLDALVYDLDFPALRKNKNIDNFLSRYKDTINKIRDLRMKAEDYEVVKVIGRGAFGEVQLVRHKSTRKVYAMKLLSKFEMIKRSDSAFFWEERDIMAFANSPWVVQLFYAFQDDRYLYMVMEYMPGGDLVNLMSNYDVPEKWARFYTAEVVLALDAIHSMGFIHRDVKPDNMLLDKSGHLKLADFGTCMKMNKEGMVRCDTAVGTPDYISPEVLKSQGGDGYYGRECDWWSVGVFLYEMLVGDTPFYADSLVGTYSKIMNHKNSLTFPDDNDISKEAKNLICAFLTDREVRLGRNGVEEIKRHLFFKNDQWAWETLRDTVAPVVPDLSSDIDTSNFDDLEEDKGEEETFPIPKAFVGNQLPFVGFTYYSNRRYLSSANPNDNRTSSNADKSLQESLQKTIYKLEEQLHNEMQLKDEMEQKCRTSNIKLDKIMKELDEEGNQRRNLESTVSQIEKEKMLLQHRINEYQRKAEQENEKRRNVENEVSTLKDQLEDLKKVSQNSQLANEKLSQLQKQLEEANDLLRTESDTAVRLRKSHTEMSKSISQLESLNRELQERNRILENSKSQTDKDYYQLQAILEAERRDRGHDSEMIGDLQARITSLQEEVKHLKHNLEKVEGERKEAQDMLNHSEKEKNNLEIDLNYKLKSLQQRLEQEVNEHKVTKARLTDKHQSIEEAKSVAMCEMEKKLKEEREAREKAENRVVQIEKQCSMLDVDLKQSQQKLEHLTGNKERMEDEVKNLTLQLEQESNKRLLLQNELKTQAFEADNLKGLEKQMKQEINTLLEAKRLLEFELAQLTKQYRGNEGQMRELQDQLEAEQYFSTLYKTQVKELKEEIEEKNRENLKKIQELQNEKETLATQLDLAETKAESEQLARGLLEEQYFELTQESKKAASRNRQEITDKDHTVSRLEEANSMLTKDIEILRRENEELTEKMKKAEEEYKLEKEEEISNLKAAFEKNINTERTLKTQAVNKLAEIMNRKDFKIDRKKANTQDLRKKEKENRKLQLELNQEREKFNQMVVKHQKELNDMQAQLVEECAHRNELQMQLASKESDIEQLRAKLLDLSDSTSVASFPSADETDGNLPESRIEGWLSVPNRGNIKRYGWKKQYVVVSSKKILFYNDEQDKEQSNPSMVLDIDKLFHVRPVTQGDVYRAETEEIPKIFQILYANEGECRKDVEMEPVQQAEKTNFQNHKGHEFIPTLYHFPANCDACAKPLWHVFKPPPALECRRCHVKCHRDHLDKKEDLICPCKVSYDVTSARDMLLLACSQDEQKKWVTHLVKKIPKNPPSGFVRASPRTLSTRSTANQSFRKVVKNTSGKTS

One may read the inhibition as the change of the read-out against control, counted positive when it falls. Turning to `Fc1ccc(-c2c(-c3ccncc3)nc3n2CCS3)cc1`, the inhibition in assay [1] was 4.08%; in [2], 1.39%; in assay [3], 1.01%; in [4], 1.55%; in assay [5] it was 4.99%; in [6], 1.11%. The inhibition in assay [7] was 3.63%; in assay [8], -0.81%; in assay [9], 2.14%; in assay [10], -0.29%; in assay [11], 0.4%; in [12], 0.15%. In addition, the inhibition came to 1.02% in [13]; 4.15% in assay [14]; 8.03% in assay [15]; 2.62% in assay [16]; 7.38% in [17]; 6.08% in assay [18]. For the same molecule, the inhibition was found to be 14.6% in [19] and 8.73% in [20].
